Among the data in PubChem BioAssay (NCI) are growth values, retold here.

This is part of a sample that, as a whole, favours compounds with a hit. Of some 83,000 tested, about 20% had one in any assay.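 Activity criterion: percent growth below 10, measured after cells in 96-well plates were exposed to a single compound concentration for 48 hours.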 A number with no mark means an inactive call. Calls of active or inactive are those of the source.

Holding throughout (test): NCI-60 one-dose screen, 48 h (100 = growth as untreated, 0 = no growth, -100 = all killed)
For experiment [1], the system named is NCI-H23 lung. The following applies: 10 µM unless noted.
For experiment [2], the system named is NCI-H226 lung. The following applies: 10 µM unless noted.
Experiment [3] deals with NCI-H322M lung. The following applies: 10 µM unless noted.
Experiment [4] deals with NCI-H460 lung. The following applies: 10 µM unless noted.
The test system of experiment [5] is HOP-92 NSCLC. The note with it: 10 µM.
In experiment [6] the test system is NCI-H522 lung. The note with it: 10 µM.
In experiment [7] the test system is A549/ATCC NSCLC. The following applies: 10 µM unless noted.
Experiment [8] relates to COLO 205 colon. The note with it: 10 µM unless noted.
Experiment [9] relates to DU-145 prostate. The note with it: 10 µM unless noted.
Experiment [10] has as its system K-562 leukemia. The following applies: 10 µM unless noted.
The test system of experiment [11] is MALME-3M melanoma. The note with it: 10 µM unless noted.
Experiment [12] deals with MDA-MB-231 breast. The following applies: 10 µM unless noted.
Experiment [13] deals with RXF 393 renal. The note with it: 10 µM unless noted.
In experiment [14] the test system is SF-268 CNS. The following applies: 10 µM unless noted.
In experiment [15] the test system is SF-295 CNS. The following applies: 10 µM unless noted.
Experiment [16] relates to SF-539 CNS. The following applies: 10 µM unless noted.
Experiment [17] deals with UACC-257 melanoma. The note with it: 10 µM unless noted.
Experiment [18] relates to M14 melanoma. The following applies: 10 µM unless noted.
The subject of experiment [19] is 786-0 renal. The following applies: 10 µM unless noted.

Take `Cn1c2c(cc(S(=O)(=O)c3ccccc3)c1=O)CCc1c-2cnn1-c1ccc(Cl)cc1`: the growth in [1] was 69.7%; in experiment [2], -14.8% (active); in experiment [3], 38.9%; in experiment [4], 20.3%; in experiment [5], -34.2% (active); in experiment [6] it was -11.3% (active). In addition, the growth in experiment [7] is 8.48% (active); in experiment [8] it was 77.5%; in experiment [9], 8.78% (active); in experiment [10], 39.8%; in [11], -70.7% (active); in experiment [12], 31.3%. The growth in experiment [13] is 2.65% (active); in [14] it was 32.9%; in experiment [15], -4.18% (active); in experiment [16] it was -19% (active); in experiment [17], 11.7%; in experiment [18] it was 64%.
As for `COc1cc2cc3cc4cc(OC)c(OC)cc4c(C)[n+]3cc2cc1OC` (tested in a mixture with another compound), the growth in experiment [1] was 89%; in [2], 80%; in experiment [3] it was 89.8%; in [4] it was 89.1%; in experiment [5] it was 143%; in experiment [6], 56.4%. Moreover, the growth was 66.5% in [19]; 79.3% in experiment [9]; 58.1% in experiment [10]; 86.2% in experiment [11]; 94.5% in experiment [12]; 39.4% in experiment [14]. In addition, the growth in [15] is 70.7%; in experiment [16], 85%; in [17], 51.1%; in [18], 78.4%.
Turning to `O=C1c2ccccc2CCc2ccccc21`, the growth in experiment [1] was 100%; in [2], 100%; in [3] it was 92.7%; in [4], 108%; in experiment [5], 78.7%; in [6], 86.4%. The growth in experiment [7] is 98.5%; in experiment [19], 109%; in experiment [9] it was 104%; in experiment [11], 98%; in experiment [12], 96.8%; in experiment [13], 101%. Moreover, the growth is 96.5% in experiment [14]; 76.8% in experiment [15]; 107% in experiment [16]; 103% in [17]; 96.2% in experiment [18].
In the case of `COc1ccc(C2=NN(C(=O)c3cc(-c4ccc(C)cc4)nc4ccccc34)C(c3cc(-c4ccccc4)nn3-c3ccccc3)C2)cc1` (stereo not drawn), the growth in experiment [1] is 90.4%; in [2], 83.4%; in [3] it was 84.6%; in experiment [4], 74.5%; in experiment [5] it was 86.6%; in experiment [6], 82.9%. In addition, the growth in experiment [7] was 89.1%; in experiment [19], 95.6%; in [9], 91.2%; in [10], 84.1%; in [12], 99.1%; in [13], 95.2%. The growth in experiment [14] was 77.1%; in experiment [15], 86.7%; in experiment [16], 105%; in experiment [17], 96.8%; in experiment [18], 83.4%.
Turning to `COc1ccc2c(c1)/C(=C1/S/C(=N/c3nnc(C)s3)NC1=O)C(=O)N2Cc1ccc(Br)cc1`, the growth in [1] was 26.5%; in experiment [2] it was 54.7%; in experiment [3], 35.1%; in experiment [4] it was 6.08% (active); in experiment [5], 25.7%; in experiment [6] it was 29.6%. Also, the growth in experiment [7] is 20.7%; in [19], 34%; in [9] it was 41.6%; in experiment [10], 34.8%; in [11] it was 68.3%; in experiment [12] it was 53.4%. Further, the growth in [13] was 49.6%; in [14], 36%; in experiment [15], 15.4%; in experiment [16], 42.7%; in experiment [17], 57.4%; in [18], 37%.
For the compound `CCCCn1c(Cc2ccc(OC)cc2)nc2cc(OC)c(OC)cc2c1=O`, the growth in experiment [1] was 62.1%; in experiment [2] it was 68.1%; in experiment [3], 101%; in experiment [4], 99.2%; in experiment [5] it was 61.9%; in experiment [6], 87%. Further, the growth in [7] is 19.7%; in experiment [8], 107%; in experiment [9], 103%; in [10] it was 48.6%; in experiment [11], 112%; in experiment [12], 73.9%. Moreover, the growth in experiment [14] is 86.1%; in experiment [16], 103%; in experiment [17], -56.6% (active); in [18], 119%.
On to `Cn1cnc2nc[nH]c2c1=S`, for which the growth in experiment [1] is 98.7%; in experiment [2], 98.2%; in experiment [3], 101%; in experiment [4], 108%; in [5] it was 75.2%; in [6], 86.5%. Moreover, the growth in experiment [19] is 101%; in experiment [8], 116%; in experiment [9], 112%; in experiment [10] it was 103%; in experiment [11] it was 98.8%; in [12] it was 96.3%. In addition, the growth in experiment [13] is 110%; in [14], 107%; in experiment [15] it was 99.4%; in experiment [16], 110%; in experiment [17] it was 96.5%; in experiment [18] it was 105%.
In the case of `Nc1ncn([C@@H]2O[C@H](CO)[C@@H](O)C2(F)F)c(=O)n1`, the growth was 30.6% in [1]; 52.3% in experiment [2]; 70% in experiment [3]; 9.34% (active) in experiment [4]; 34.3% in experiment [5]; 86.9% in experiment [6]. The growth was 37.9% in [7]; 26.3% in experiment [19]; 43.5% in [9]; 65.7% in experiment [10]; 67.9% in experiment [11]; 80% in [12]. Moreover, the growth in experiment [13] is 45%; in [14], 65.4%; in experiment [15], 77.9%; in experiment [16], 22.3%; in experiment [17], 77.5%; in experiment [18], 15.6%.
